Source: PubChem (The Scripps Research Institute Molecular Screening Center)
Compounds with a hit are over-represented: about 1.8% of the library has one in this group of screens.
PAD4 FP inh: blocks human protein arginine deiminase 4; inhibition, % at 6.36 µM; AID 485272; hit rate 0.41% among 330,000; recombinant PAD4, RCA probe fluorescence polarization; Q9UM07;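 active means percent inhibition above a cutoff equal to the mean of all tested compounds plus 3 SD, cut at about 15% in these data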;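 further: 0% = PAD4 with RCA probe and DMSO and 100% = probe without PAD4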
LYPLA1 inh: blocks human lysophospholipase 1, a PME1 counter-screen; recombinant LYPLA1, FP-Rh probe fluorescence polarization; inhibition, % at 5.9 µM; hit rate 0.16% among 320,000; AID 2174;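 active means inhibition above the mean of all tested compounds plus 3 SD, set per campaign, cut at about 14% in these data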;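 further: inhibitors block serine hydrolase probe labeling of LYPLA1 so polarization falls; 0% = enzyme with DMSO and 100% = wells lacking LYPLA1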
Target sequence (O75608 whole entry, looked up): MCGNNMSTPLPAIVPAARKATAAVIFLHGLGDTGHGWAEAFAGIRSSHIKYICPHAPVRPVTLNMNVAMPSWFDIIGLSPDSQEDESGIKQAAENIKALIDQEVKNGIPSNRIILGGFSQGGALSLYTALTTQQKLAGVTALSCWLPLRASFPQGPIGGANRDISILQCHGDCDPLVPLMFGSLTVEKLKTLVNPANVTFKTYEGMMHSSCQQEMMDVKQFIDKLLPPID
LYPLA2 counter: counter-screen for PME1 inhibitors: inhibitors of human LYPLA2 | hit rate 0.38% among 320,000 | AID 2177 | recombinant LYPLA2, FP-Rh probe fluorescence polarization | inhibition, % at 5.9 µM;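 active means inhibition above the screen-wide mean plus 3 SD, limit set per campaign, cut at about 26% in these data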;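 further: 0% = LYPLA2 with DMSO and 100% = wells lacking LYPLA2 enzyme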
GSTO1 inh: blocks human GSTO1 in RBBP9 counter-screen | inhibition, % at 5.96 µM | recombinant GSTO1, activity-based probe fluorescence polarization | P78417 | hit rate 1.1% among 300,000;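 active means inhibition above the campaign mean inhibition plus 3 SD, cut at about 35% in these data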;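 further: 0% = GSTO1-1 with DMSO and 100% = wells lacking GSTO1-1 enzyme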
Fam108B counter: blocks mouse Fam108B hydrolase in RBBP9 counter-screen; recombinant Fam108B, FP-Rh probe fluorescence polarization; inhibition, % at 9.51 µM; AID 1947; hit rate 0.33% among 300,000;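 active means inhibition above the screen mean inhibition plus 3 SD, computed separately per campaign, cut at about 18% in these data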;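 further: inhibitors lower polarization as less probe binds the enzyme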
PME-1 inh: blocks human protein phosphatase methylesterase 1 | recombinant PME-1, FP-Rh probe fluorescence polarization | AID 2130 | Q9Y570 | inhibition, % at 5.9 µM | hit rate 0.53% among 320,000;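 active means inhibition above the campaign mean of all compounds plus 3 SD, cut at about 26% in these data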;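 further: competitive labeling of PME-1 active site by serine hydrolase directed probe; 0% = PME-1 with DMSO and 100% = wells lacking PME-1 enzyme; inhibitors block probe labeling so polarization falls and inhibition rises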
Target sequence (Q9Y570 whole entry, looked up): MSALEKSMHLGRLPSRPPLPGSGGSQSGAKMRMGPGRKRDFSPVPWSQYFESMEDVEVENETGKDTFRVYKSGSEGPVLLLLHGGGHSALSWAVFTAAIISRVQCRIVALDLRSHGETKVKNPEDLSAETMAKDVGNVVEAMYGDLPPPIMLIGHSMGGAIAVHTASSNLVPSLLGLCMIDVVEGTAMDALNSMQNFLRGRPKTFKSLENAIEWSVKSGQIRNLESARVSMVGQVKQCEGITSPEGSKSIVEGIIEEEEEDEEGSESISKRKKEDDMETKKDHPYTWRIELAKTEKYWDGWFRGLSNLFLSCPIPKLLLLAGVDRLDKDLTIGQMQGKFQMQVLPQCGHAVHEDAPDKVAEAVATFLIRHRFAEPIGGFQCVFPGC
LYPLA2 confirm: LYPLA2 (human) inhibition, confirmation counter-screen | shares compounds with LYPLA2 counter | recombinant LYPLA2, FP-Rh probe fluorescence polarization | AID 2232 | inhibition, % at 5.9 µM | hit rate 72% among 1,100;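 active means mean inhibition across replicates above the hit cutoff set in the primary screen, cut at about 26% in these data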;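 further: blocked labeling of the enzyme by serine hydrolase FP-Rh probe lowers polarization; 0% = enzyme with DMSO and 100% = wells lacking LYPLA2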
LYPLA2 ABPP: inhibitors of human LYPLA2 | hit rate 30% among 150 | shares compounds with LYPLA2 counter | inhibition, % at 20 µM | AID 652029 | rhLYPLA2 in mouse brain proteome, gel ABPP FP-Rh;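 active means inhibition of LYPLA2 enzyme probe labeling above about 50%, limit read from the data; inactive means inhibition below that limit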;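 further: loss of FP-Rh probe labeling of the LYPLA2 gel band measured as band density; 0% = DMSO only control band and 100% = blank gel background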
* = called active by the depositor; . = no result given.

SMILES	PAD4 FP inh	LYPLA1 inh	LYPLA2 counter	GSTO1 inh	Fam108B counter	PME-1 inh	LYPLA2 confirm	others
Cc1nc([N+](=O)[O-])cn1CC(=O)Nc1ccc(F)c(Cl)c1	1.0	-0.9	44.7*	7.0	1.5	-6.2	59.1*	LYPLA2 ABPP=70.0*
CCOC(=O)C1CCN(C2=NC(=O)/C(=C/c3ccc(Cl)cc3)S2)CC1	6.1	3.9	31.1*	4.2	-1.5	4.4	34.7*
C[C@H](NC(=O)c1ccccc1)C(=O)OCC(=O)Nc1sccc1C(N)=O	-1.8	.	.	.	.	.	.
N#C/C(=C\c1cccnc1)C(=O)Nc1ccccc1	1.3	0.8	-1.4	-1.1	-4.2	-5.0	.
O=C1C=C(c2ccc(CO)cc2)C[C@@H](c2ccc3c(c2)OCO3)C1	-5.7	0.6	6.6	.	.	5.3	.
Oc1ccc(/C=N/Nc2cc(N3CCCC3)nc(N3CCCC3)n2)cc1	-5.6	-1.8	1.7	4.3	1.0	12.3	.
COc1ccc(C(=O)NC(=S)Nc2ccc(Cc3ccncc3)cc2)cc1	3.0	-1.4	31.9*	2.0	-3.6	1.4	35.0*
N#C/C(=C\c1ccc(OCc2ccc(C(=O)O)cc2)cc1)C(=O)NCc1ccccc1	2.5	5.9	40.3*	-17.1	-2.5	-1.0	33.4*
CC(C)(C)n1ncc2c(=O)n(CC(=O)N3CCCCCC3)cnc21	0.2	2.4	29.1*	-0.7	1.1	-0.1	2.5
Cc1ccc(NC(=O)CN2C(=O)S/C(=C\c3cccn3-c3cccc(C(=O)O)c3)C2=O)cc1C	-2.4	-9.3	35.8*	-2.6	-1.7	-11.3	43.1*
N#Cc1cc(C#N)c(SCC(=O)N2CC(=O)Nc3ccccc32)nc1N	-2.8	-5.0	-5.4	.	.	16.5	.
CCn1cc(S(=O)(=O)NC(C)c2cc(OC)ccc2OC)cn1 (stereo not drawn)	1.8	2.8	10.1	1.4	-1.4	3.7	.
COc1ccc(OC)c(NC(=O)Nc2nnc(N3CCCCC3C)s2)c1 (stereo not drawn)	-4.6	-3.7	-5.9	8.3	4.1	15.2	.
CCCCCCCCOC(=O)CCc1c(C)[nH]c(=S)[nH]c1=O	-2.0	3.0	39.1*	11.9	-0.5	-0.2	29.7*
CCCC(=O)c1ccc(N2CCN(C(=O)c3ccc(Br)cc3)CC2)c(F)c1	-2.4	3.3	38.9*	-3.6	0.6	2.1	70.4*	LYPLA2 ABPP=8.0
CCOCc1cnc(C)nc1NCC(=O)c1c(C)[nH]c2cc(C)ccc12	1.5	0.6	3.1	12.3	1.3	2.3	.
Cc1c(Br)c([N+](=O)[O-])nn1CC(=O)N1CCN(C23CC4CC(CC(C4)C2)C3)CC1	1.5	6.2	27.3*	4.3	0.1	2.2	-0.9
O=C(CCN1CCCC1=O)NC1CCCc2c1cnn2-c1ccc(F)cc1F (stereo not drawn)	-0.6	2.9	-0.1	-0.2	0.5	0.1	.
CC(=O)c1c(C)[nH]c(C(=O)NCc2cccc(Cl)c2)c1C	1.7	-16.9	4.0	4.4	-0.6	-4.3	.
CCC1C(=O)NCCN1C(=O)c1ccc2nc(Cc3cccc(Cl)c3)oc2c1 (stereo not drawn)	-0.8	-1.6	1.1	-0.7	2.7	-2.1	.
Cc1ccc(OCC(=O)NCc2ccccc2)c([N+](=O)[O-])n1	-1.4	3.3	54.3*	6.3	0.6	-1.2	-4.6
CSc1ccc(/C=N/NC(=O)c2ccccc2Cl)cc1	-5.2	-0.8	-2.2	5.8	-3.4	-5.4	.
O=C(Nc1ccc([N+](=O)[O-])cc1)c1ccc(Cn2cc([N+](=O)[O-])cn2)cc1	7.2	-5.6	46.1*	-0.6	-4.5	1.5	48.9*
COc1ccc(OC)c(/C=C/c2ccc3cccc(O)c3n2)c1	-8.3	-1.5	-4.0	16.5	3.7	8.2	.
O=C(c1ccc(F)cc1)C1CCN(CCn2c(=O)[nH]c3ccccc3c2=O)CC1	-2.3	8.4	33.3*	3.5	4.4	0.3	36.1*
SMILES	PAD4 FP inh	LYPLA1 inh	LYPLA2 counter	GSTO1 inh	Fam108B counter	PME-1 inh	LYPLA2 confirm	others
CCn1c(=O)c(C(=O)CN2CCN(Cc3ccc4c(c3)OCO4)CC2)c(N)n(Cc2ccccc2)c1=O	3.6	4.7	26.3*	2.2	-4.5	0.2	24.0
Cc1c(NC(=S)NC(=O)c2ccc(COc3ccccc3)cc2)cccc1C(=O)O	-0.4	6.6	30.2*	-5.8	3.0	2.7	25.2
COc1ccc(N2CCN(C(=O)c3ccc(N(C)S(=O)(=O)c4ccc(OC)cc4)cc3)CC2)cc1	-0.5	2.6	53.5*	-0.4	1.6	-1.4	58.0*	LYPLA2 ABPP=36.0
COC(=O)c1ccc(NC(=O)C(=O)N2CCN(C(=S)Nc3ccc(C)cc3)CC2)cc1	0.7	0.4	48.0*	-2.8	5.2	0.9	54.5*
COc1ccccc1-c1nnc(N)s1	-6.0	5.8	28.0*	2.2	-2.1	1.1	-1.5
NC(=O)NOCc1cccc(Cl)c1	-0.1	7.0	4.4	0.4	-1.4	-6.8	.
Cc1cc(N/N=C/c2cccc(Cl)c2)nc(-n2nc(C)cc2C)n1	2.7	0.5	5.5	-10.1	-2.3	-5.0	.
CC(C)C[C@H](NC(=O)OC(C)(C)C)C(=O)N[C@@H](CO)[C@H](O)[C@@H]1C[C@@H]1C(=O)N(C)C	2.5	-2.0	2.3	3.7	-2.5	-3.2	.
Cc1nn(-c2ccccc2)c(C)c1C(=O)OCC(=O)Nc1ccccc1	5.8	3.1	39.0*	.	.	4.5	25.2
Oc1ccc(Br)cc1-c1nc2cnccn2c1NC1CCCCC1	-0.4	-4.9	-9.4	11.1	10.7	6.7	.
Cc1ccc(S(=O)(=O)N(CC(=O)NCCSc2ccccn2)c2ccccc2F)cc1	-2.6	1.5	-2.0	5.9	0.2	2.3	.
CCOC(=O)C1=CNS(=O)(=O)NC1c1ccc2ccccc2c1 (stereo not drawn)	-4.2	.	.	.	.	.	.
Cc1cccc(NC(=O)CN2C(=O)S/C(=C\c3cccn3-c3cccc(C(=O)O)c3)C2=O)c1	2.4	-5.2	66.5*	-13.2	-7.8	-5.1	63.4*	LYPLA2 ABPP=94.0*
Cc1ccc(NC(=S)N/N=C2\CC(C)(C)Oc3ccc(O)cc32)cc1	3.1	-0.2	-2.5	-2.0	1.2	13.7	.
CCCCCCOC(=O)CCc1c(C)nc(N)[nH]c1=O	-3.7	-3.0	-1.3	-4.4	-0.6	-5.7	.
O=Cc1ccc(OCCOc2ccc([N+](=O)[O-])cc2)cc1	-1.4	5.0	36.5*	1.9	-0.5	-0.7	22.9
CCOc1ccc(N=Nc2c(=O)[nH]n3c(=O)cc(C)[nH]c23)cc1	-5.6	1.6	5.8	11.3	-2.4	4.9	.
